Common to all, as to test: NCI-60 one-dose screen, 48 h (100 = growth as untreated, 0 = no growth, -100 = all killed)
Details in all cases: 10 µM unless noted

Assay [1] deals with NCI-H23 lung.
For assay [2], the system named is NCI-H226 lung.
Assay [3] relates to NCI-H322M lung.
For assay [4], the system named is HOP-62 NSCLC.
The subject of assay [5] is NCI-H460 lung.
Assay [6] relates to HOP-92 NSCLC.
Assay [7] deals with NCI-H522 lung.
The subject of assay [8] is A549/ATCC NSCLC.
Assay [9] concerns 786-0 renal.
The test system of assay [10] is COLO 205 colon.

The panel holds about 83,000 compounds, 20% with a hit somewhere; the sample as a whole holds those more often.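 The test compound was applied at a single concentration to cells in 96-well plates for 48 hours, and percent growth was recorded.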 Unmarked numbers belong to inactive results. The source made the active and inactive calls. The calls were made as follows: active = growth percent below 10; inactive = the rest.

Turning to `O=C1/C(=C\c2cn(-c3ccccc3)nc2-c2ccc(-c3cccs3)cc2)CCc2ccccc21`, the growth in [1] was 71.4%; in assay [2], 74.4%; in assay [3], 98.5%; in [4], 75.5%; in assay [5] it was 47.1%; in assay [6] it was 78.7%. The growth in assay [7] is 24.7%; in assay [8], 60.4%; in assay [9] it was 73.2%; in assay [10] it was 74.6%.

In the case of `COc1ccc(-c2nc(SCC(C)C)nc(N/N=C\c3ccc(F)cc3)c2C#N)cc1`, the growth in [1] was 97.4%; in assay [2], 81.4%; in assay [3], 67.7%; in assay [4], 109%; in assay [5], 25.7%; in assay [6], 89.9%. The growth in [7] was 107%; in assay [8] it was 69.9%; in assay [9] it was 83%; in [10] it was 94.8%.

As for `COc1ccc(-c2nc(/C=C3\SC(=NCc4ccccc4)NC3=O)c3ccccn23)cc1`, the growth is -73.4% (active) in [1]; 5.75% (active) in assay [2]; 20.4% in [3]; -50.7% (active) in [4]; -54.6% (active) in [5]; -38.2% (active) in assay [6]. The growth in [7] is -36% (active); in assay [8] it was -27.3% (active); in assay [9] it was -96.3% (active); in assay [10], -69.1% (active).

Take `C#CCn1cnc2c(Nc3cccc(NC(=O)C=C)c3)ncnc21`: the growth in assay [1] was 89.7%; in assay [2], 66.3%; in [3] it was 103%; in assay [4], 75.2%; in assay [5], 80.3%; in [6], 68.5%. Also, the growth in assay [7] was 79.4%; in assay [8], 63.9%; in [9] it was 61.7%; in assay [10], 84.4%.

As to `CCOC(=O)c1c(C)c2c(n1C)CSc1cc(C(=O)c3ccccc3)c(=O)[nH]c1-2`, the growth in [1] is 81.7% [100 µM]; in assay [2], 98.3% [100 µM]; in assay [3] it was 90.5% [100 µM]; in assay [4], 103% [100 µM]; in assay [5] it was 79.6% [100 µM]; in assay [6], 84.4% [100 µM]. The growth in [7] is 97.5% [100 µM]; in [8], 78.9% [100 µM]; in assay [9] it was 106% [100 µM]; in [10], 117% [100 µM].

For the molecule `O=C(Nn1c2c(sc1=Nc1ccccc1)C(=O)c1ccccc1C2=O)c1cc2ccc1CCc1ccc(cc1)CC2`, the growth in assay [1] was 30.6%; in assay [2] it was 51.2%; in assay [3], 99.8%; in assay [4] it was 66.4%; in assay [5], 71.9%; in assay [6], 107%. For the same molecule, the growth was 68% in assay [7], 64% in assay [8], 81% in [9] and 102% in assay [10].

For `Fc1ccc(Nc2nc3nonc3nc2Nc2ccc(I)cc2)cc1`, the growth in assay [1] was -19.5% (active); in assay [2] it was -17.5% (active); in assay [3] it was 1.66% (active); in assay [4] it was -23.7% (active); in [5], 2.95% (active); in [6], -25.9% (active). The growth in [7] is -20.2% (active); in assay [8] it was 2.73% (active); in assay [9], -11.1% (active); in assay [10], -64.4% (active).

As to `COc1cc(-n2cc(-c3cc(O)c(C/C=C(\C)CCC=C(C)C)c(O)c3)nn2)cc2c1O[C@]1(C)CC[C@@H](O)C(C)(C)[C@H]1C2`, the growth was 26.2% in assay [1]; 52.7% in assay [2]; 35.4% in assay [3]; -15.1% (active) in [4]; 10.4% in assay [5]; -6.06% (active) in assay [6]. Moreover, the growth in assay [7] is -26.6% (active); in assay [8], 10.3%; in [9] it was 6.92% (active); in assay [10], 12.5%.

On to `CCOC(=O)c1c(NC(=O)c2ccc(C(C)C)cc2)sc2c(CN(C)C)c(O)ccc12`, for which the growth was 82.2% in [1]; 85.2% in assay [2]; 79.2% in assay [3]; 89.9% in assay [4]; 6.2% (active) in [5]; 69.5% in assay [6]. For the same molecule, the growth in [7] was 97.2%; in [8], 77%; in [9], -50.5% (active); in assay [10], -24.5% (active).

Take `CC(=O)OC[C@]12CCC(C)(C)C[C@H]1[C@@]1(O)[C@H](O)C[C@@H]3[C@@]4(C)CCCNC(C)(C)[C@@H]4CC[C@@]3(C)[C@]1(C)CC2`: the growth is 106% in [1]; 102% in assay [2]; 98.1% in assay [3]; 107% in assay [4]; 110% in [5]; 112% in assay [6]. For the same molecule, the growth is 93.6% in assay [7], 106% in assay [8], 101% in assay [9] and 117% in assay [10].
